PTHR1 ag = activates the human parathyroid hormone receptor PTHR1; Potency, µM (highest dose often 115 µM), for inactives: at the highest dose activation, hits mostly activators; 0.075% of 410,000 active; HEK293 GP2 PTHR1 cells, GloSensor cAMP luminescence, 1 h; further: nearly all actives have a fitted effect of over 55% in size
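HEK-293-derived GP2 cells expressing PTHR1 and a GloSensor cAMP reporter, 3,000/well, plated overnight, given luciferin plus IBMX (each 0.5 mM as added) for 1 h at 37 °C, then compound for 1 h at 37 °C. Luminescence was read after 15 min at room temperature.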
GLP1R inv ag = GLP-1 receptor (human) inverse agonism; Potency, µM (titrated, usually from 38.3 µM), without a hit: top-dose activity change, negative = inhibition, usual class: inhibitors; P43220; HEK293 GLP-1R CRE-luciferase, luminescence, 24 h; GLP-1R form is constitutively active; 1.6% of 410,000 active; further: on the % scale 0 is the no-effect control and ±100 the full control effect; nearly all actives have a fitted effect of over 55% in size
Target sequence (P43220 whole entry, looked up): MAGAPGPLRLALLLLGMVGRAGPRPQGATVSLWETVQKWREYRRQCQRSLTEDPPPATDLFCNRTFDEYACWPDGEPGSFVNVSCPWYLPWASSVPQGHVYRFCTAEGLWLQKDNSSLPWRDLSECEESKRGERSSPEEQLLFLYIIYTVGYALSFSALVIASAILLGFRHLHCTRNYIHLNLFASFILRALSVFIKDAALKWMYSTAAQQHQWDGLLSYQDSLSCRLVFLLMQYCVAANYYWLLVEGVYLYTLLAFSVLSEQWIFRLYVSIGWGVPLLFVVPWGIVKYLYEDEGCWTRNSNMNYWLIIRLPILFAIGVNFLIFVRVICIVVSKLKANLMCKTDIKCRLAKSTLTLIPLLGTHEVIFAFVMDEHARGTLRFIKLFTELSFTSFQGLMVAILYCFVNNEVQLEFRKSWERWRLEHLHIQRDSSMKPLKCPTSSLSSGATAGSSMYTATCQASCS
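Assay principle: reduced luminescence from a cAMP-responsive reporter in HEK293 cells co-expressing a constitutively active GLP-1R. Conditions: 24 hr compound incubation, 37 deg C, 5% CO2.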
GLP1R cytotox = cytotoxicity counter-screen for GLP-1 receptor inverse agonists; AID 624418; Potency, µM (highest dose often 38.3 µM), without a hit: at the highest dose activity change, negative = inhibition, usual class: inhibitors; 0.13% of 410,000 active; HEK293 cAMP-luciferase reporter cells, luminescence, 24 h;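 further: loss of luciferase light is scored as toxicity; on the % scale 0 is the no-effect control and ±100 the full control effect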
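Seeding density was 200 cells/uL; after overnight-length (12 h) culture, 23 nL compounds went on for 24 h at 37 °C. Readout used a luciferase detection reagent, luminescence taken after 12 min at room temperature.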
GLP-1R agonist = GLP-1 receptor (human) agonism. P43220. HEK293 GLP-1R CRE-luciferase, luminescence, 4-6 h; cells express a hypersensitive GLP-1R form. Potency, µM (highest dose often 45.6 µM), inactives show top-dose activation, hits mostly activators. 0.007% of 380,000 active. AID 624172; further: % of control where 0% means no effect
* = called active by the depositor; i = inactive; ? = inconclusive; · = no result shown; [ ] = dose if it differs, or a comment. The list is not random: actives were taken first. Their share in the collection is about 1.7%. The call rests on the fitted dose curve; in most records, active means well fitted curve in the direction sought with a large enough effect; inconclusive means small, poorly fitted or top-dose-only effect, or another doubt; inactive means no such curve, though single readings can be large; an effect the other way counts as inactive or inconclusive. Potency means the concentration at half of the fitted maximal effect.

SMILES	PTHR1 ag	GLP1R inv ag	GLP1R cytotox	GLP-1R agonist
Cc1ccc2c(CN(C)Cc3ccc(Cl)cc3Cl)cc(=O)oc2c1	-63.0%	11.2µM*	-1.9%	0.6%
CN(C)CCCNc1ncnc2c1c(-c1ccccc1)cn2-c1ccccc1	-18.1%	3.98µM*	?	11.3%
CCN(CC)S(=O)(=O)c1ccc2oc(C(=O)NC3CCCc4ccccc43)c(C)c2c1 (stereo unspecified)	-25.9%	8.91µM*	66.0%	1.3%
Cc1cccc(NNC(N)=S)c1	i	-0.6%	-0.6%	-1.3%
CN(C)c1ccc(Nc2nc(N)c3ccccc3n2)cc1	-92.8%	2µM*	-11.8%	-3.9%
N/C(=N\S(=O)(=O)c1cc(C(F)(F)F)cc(C(F)(F)F)c1)c1ccc(Cl)cc1	-83.1%	2.51µM*	?	-7.0%
CCOc1cc(-c2nc(-c3ccc(-c4ccc(OC)cc4)nc3OC)no2)cc(OCC)c1OCC	15.9%	17.2%	-7.0%	·
CC(C)CCn1cnc2c(oc3nc4c(cc32)CCCC4)c1=O	-29.6%	8.91µM*	-8.4%	-7.2%
O=C(/C=C/Nc1ccccc1Br)c1ccccn1	-18.0%[57.5 µM]	2µM*	-3.0%	-21.5%
CCCCN(Cc1cc2cc(C)ccc2[nH]c1=O)C(=O)c1cccc(Cl)c1	-49.5%	12.0%	-8.0%	·
CCCSc1nnc(NC(=O)c2cc(=O)c3ccccc3o2)s1	i	18.0%	1.5%	·
CCc1ccc(Nc2cc(C(=O)NCCCN(C)c3ccccc3)c3ccccc3n2)cc1	-9.3%	3.9%	23.3%	·
Cc1ccc(CCNC(=O)CCCn2c(=O)c3ccccc3n(Cc3ccccc3C)c2=O)cc1	i	-3.1%	-1.5%	·
COc1ccc(CCNC(=O)c2ccc3c(c2)c(C)c(C)n3Cc2ccccc2)c(OC)c1OC	i	?	-3.3%	·
O=C(C1CCC1)N1CCCc2cc(S(=O)(=O)Nc3ccc(F)cc3)ccc21	-45.9%	?	8.3%	·
O=C(Nc1ccc(NC(=O)c2ccc(Cl)c(S(=O)(=O)N3CCOCC3)c2)cc1)c1ccccc1	i	-5.1%	0.6%	-0.9%
CCN(CC(=O)NC(=O)NCc1ccco1)Cc1nc2ccccc2c(=O)[nH]1	-27.7%	-12.3%	11.2µM*	0.1%
CN(CC(=O)Nc1ccc(C#N)cc1)Cc1ccc(Cl)cc1	-54.8%	?	7.8%	19.8%
Cc1[nH]c2ccccc2c1Cc1nnc(SCc2ccccc2)o1	-28.4%	11.2µM*	-24.5%	9.2%
CC(C)Sc1ncc(Cl)c(C(=O)Nc2nc3ccc(S(C)(=O)=O)cc3s2)n1	-24.9%	12.2%	2.0%	·
COc1ccccc1Nc1cc(C(=O)NCCCN(C)c2ccccc2)c2ccccc2n1	-2.2%	5.62µM*	67.6%	·
COc1ccc(-c2cc(=O)c3cc(F)ccc3[nH]2)cc1	i	1.1%	?	3.1%
CCc1ccc([C@@H]2CC=C(C(=O)O)[C@H](c3ccc(C(C)(C)C)cc3)N2S(=O)(=O)c2ccc(C)cc2)cc1	-19.8%	12.6µM*	-11.1%	-4.6%
COc1cccc(C(=O)NCC2(c3ccccc3)CCCC2)c1OC	-19.8%	7.08µM*	2.6%	14.7%
CCC1SC2=NC(C)=C(C(=O)OCCOC)C(/C=C/c3ccccc3OC)N2C1=O (stereo unspecified)	-2.9%[57.5 µM]	?	-7.2%	-1.1%
SMILES	PTHR1 ag	GLP1R inv ag	GLP1R cytotox	GLP-1R agonist
O=C(CSCc1ccc(F)cc1)NCc1ccc2c(c1)OCO2	i	?	-2.0%	3.0%
COCCCNCCCCOc1ccc(Br)cc1C	-14.7%	2.82µM*	-3.6%	0.4%
Cn1c(/C=C/c2ccc(Cl)cc2)c([N+](=O)[O-])c(=O)n(C)c1=O	i	0.794µM*	?	-4.9%
CCn1c(=O)cc(OCC(=O)N2CCN(c3ccccc3OC)CC2)c2ccccc21	-16.5%	-28.6%	-3.5%	11.4%
COc1ccc2c(c1)c(=O)c(C(=O)c1ccc(F)cc1)cn2CC(=O)Nc1ccc2c(c1)OCCO2	i	-7.8%	6.1%	0.8%
Nc1ncn(C(=S)Nc2ccccc2)n1	-7.9%	?	4.47µM*	-1.0%
NC(N)=NN=C(c1ccc(F)cc1)c1ccc(C(F)(F)F)cc1	i	1.12µM*	?	-3.1%
Cc1cc(Nc2ccc(Cl)cc2)nc(NCc2ccccc2)n1	-21.3%	11.2µM*	?	?
CCNC(=O)c1ccccc1SCc1ccccc1	i	-25.5%	2.6%	3.2%
Cc1ccc(Cn2ncc3c(NCCN(C)C)ncnc32)cc1	i	-0.7%	21.7%	-1.8%
C/C(=N\N=C1\NC(=O)C(CC(=O)Nc2ccc(Cl)cc2)S1)c1ccco1 (stereo unspecified)	i	?	7.1%	5.9%
CCOc1ccccc1N(CC)C(=O)Cn1ncc2c([nH]c3ccccc32)c1=O	-12.0%	-36.4%	3.1%	·
Cc1cccc(C2=NN(c3ccc(Br)cc3)[C@@H](C(=O)N3CCOC3=O)[C@@H]2c2ccc(Cl)cc2)c1	i	?	70.8%	-0.8%
CC(C)Oc1ccc(Br)cc1/C=N\NC(N)=S	-45.3%	3.16µM*	2.51µM*	0.4%
CCOC(=O)C1(Cc2cccc(OC)c2)CCN(Cc2ccccc2OC)CC1	-17.2%	?	-3.6%	11.7%
C#CCN(C[C@@H]1[C@@H](OC(=O)NCc2ccco2)[C@@H](OC(=O)NCc2ccco2)Cn2c(=O)n(CCCCCC)c(=O)n21)S(=O)(=O)c1ccc(C)cc1	-35.8%	?	-0.2%	-3.1%
CCC1CCCCN1CCCNC(=O)C1CCN(Cc2nc(-c3ccc(Cl)cc3)oc2C)CC1 (stereo unspecified)	-23.2%	12.6µM*	5.01µM*	-6.7%
CN(Cc1nc2ccccc2c(=O)[nH]1)Cc1nc2ccsc2c(=O)[nH]1	-24.8%	-17.8%	12.6µM*	6.1%
COc1ccc2[nH]c(-c3ccc(C)cc3)cc(=O)c2c1	-53.9%	3.16µM*	0.0%	-4.2%
CCNC(=O)[C@H]1CCCN1C(=O)[C@H](CCCN=C(N)N)NC(=O)[C@H](CC(C)C)NC(=O)[C@H](CC(C)C)NC(=O)[C@@H](Cc1ccc(O)cc1)NC(=O)[C@H](CO)NC(=O)[C@@H](Cc1c[nH]c2ccccc12)NC(=O)[C@H](Cc1cnc[nH]1)NC(=O)[C@@H]1CCC(=O)N1	·	·	·	-2.7%
OC(CN1CCCCC1)c1cc(-c2ccccc2)on1 (stereo unspecified)	·	·	·	-5.3%
CN1CCN(CCOCCOc2c(Cl)cc(Cl)cc2Cl)CC1	-52.8%	11.2µM*	25.1%	-3.0%
CC(C)C[C@H](N)c1cn([C@@H](CCCCN)C(=O)N2CCNCC2)nn1	-1.2%	0.891µM*	?	-21.7%

Source: PubChem
